Growth data for 8 compounds are collected here from PubChem BioAssay (NCI).

What all share (test): NCI-60 one-dose screen, 48 h (100 = growth as untreated, 0 = no growth, -100 = all killed)
The subject of one test is NCI-H23 lung. Conditions: 10 µM unless noted.
A further test concerns NCI-H226 lung. The note with it: 10 µM unless noted.
The subject of the next test is NCI-H322M lung. The note with it: 10 µM unless noted.
Another test deals with HOP-62 NSCLC. Conditions: 10 µM unless noted.
The test system of another test is NCI-H460 lung. Conditions: 10 µM unless noted.
Another test concerns HOP-92 NSCLC. The note with it: 10 µM.
For another test, the system named is NCI-H522 lung. Conditions: 10 µM unless noted.
For a further test, the system named is A549/ATCC NSCLC. The note with it: 10 µM unless noted.
For the next test, the system named is 786-0 renal. The note with it: 10 µM unless noted.
The test system of the next test is COLO 205 colon. Conditions: 10 µM unless noted.
The test system of a further test is DU-145 prostate. The note with it: 10 µM unless noted.
For a further test, the system named is K-562 leukemia. Conditions: 10 µM unless noted.
The subject of another test is MALME-3M melanoma. The note with it: 10 µM unless noted.
In a further test the test system is MDA-MB-231 breast. Conditions: 10 µM unless noted.
The next test has as its system RXF 393 renal. Conditions: 10 µM unless noted.
The test system of the next test is SF-268 CNS. Conditions: 10 µM unless noted.
The next test concerns SF-295 CNS. Conditions: 10 µM unless noted.
The test system of another test is SF-539 CNS. Conditions: 10 µM unless noted.
The test system of the next test is UACC-257 melanoma. Conditions: 10 µM unless noted.

About 83,000 compounds went through this panel and 20% of them were active in at least one assay; those are over-represented in the sample as a whole.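 Compound tested at a single concentration for 48 hours in 96-well plates; a percent growth value below 10 was scored as active.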 A number with no mark means an inactive call. The source made the active and inactive calls.

Take `NS(=O)(=O)c1ccc(Nc2nc(N/N=C/CCc3ccccc3)nc(Nc3ccccc3)n2)cc1`: the growth in the test with NCI-H23 lung was 104%; in the test on NCI-H226 lung it was 104%; with NCI-H322M lung, 108%; with HOP-62 NSCLC it was 108%; in the test with NCI-H460 lung, 104%; in the test on HOP-92 NSCLC, 97.4%. The growth was 87.1% in the test with NCI-H522 lung; 106% with A549/ATCC NSCLC; 93.6% in the test with 786-0 renal; 105% with COLO 205 colon; 109% with DU-145 prostate; 96.7% with K-562 leukemia. For the same compound, the growth is 113% with MALME-3M melanoma; 97.5% with MDA-MB-231 breast; 96% in the test with RXF 393 renal; 107% in the test with SF-268 CNS; 106% with SF-295 CNS; 98.3% in the test with SF-539 CNS. Further, the growth in the test on UACC-257 melanoma is 112%.

With `O=C(Nc1cccc(C(F)(F)F)c1)c1cc(-c2ccc(F)cc2F)ccc1O`, the growth with NCI-H23 lung is -4.34% (active); in the test on NCI-H226 lung, 9.06% (active); in the test on NCI-H322M lung, 4.46% (active); in the test with HOP-62 NSCLC, 12.8%; in the test on NCI-H460 lung it was 2.67% (active); in the test on HOP-92 NSCLC it was -26.2% (active). The growth in the test with NCI-H522 lung was -4.56% (active); in the test with A549/ATCC NSCLC, 7.54% (active); with 786-0 renal, 14.9%; in the test with COLO 205 colon, 75.5%; in the test on DU-145 prostate, 18.9%; in the test on K-562 leukemia, 11.1%. The growth was -10.2% (active) with MALME-3M melanoma; 3.11% (active) in the test with MDA-MB-231 breast; -25.9% (active) in the test on RXF 393 renal; 16.5% with SF-268 CNS; -23.1% (active) in the test on SF-295 CNS; 10.4% in the test with SF-539 CNS. For the same compound, the growth in the test with UACC-257 melanoma was -8.74% (active).

As for `N#Cc1c(NC(=O)c2cccc(C(F)(F)F)c2F)sc2c1CCC(=O)C2`, the growth in the test with NCI-H23 lung was 11%; in the test with NCI-H226 lung, -23.9% (active); in the test on NCI-H322M lung it was 35.1%; in the test with HOP-62 NSCLC, 19.4%; in the test on NCI-H460 lung, 9.08% (active); in the test with HOP-92 NSCLC, -66.1% (active). Moreover, the growth in the test with NCI-H522 lung was 3.71% (active); in the test with A549/ATCC NSCLC it was 12.3%; with 786-0 renal, 14.8%; in the test on COLO 205 colon, -8.77% (active); in the test on DU-145 prostate it was 24.6%; in the test with K-562 leukemia, 1.31% (active). In addition, the growth is -21.6% (active) with MALME-3M melanoma; -48% (active) in the test with MDA-MB-231 breast; -67.1% (active) in the test on RXF 393 renal; 11.2% in the test on SF-268 CNS; -19.4% (active) in the test on SF-295 CNS; -41.8% (active) in the test with SF-539 CNS. The growth in the test with UACC-257 melanoma was -36.3% (active).

On to `COc1ccc(-c2cc(-c3ccc(Cl)cc3)c(C#N)c(=O)n2Cc2ccc(C(=O)O)cc2)cc1`, for which the growth with NCI-H23 lung is 85.9%; in the test with NCI-H226 lung it was 100%; with NCI-H322M lung, 95.5%; in the test on HOP-62 NSCLC it was 78.6%; with NCI-H460 lung, 92.4%; in the test with HOP-92 NSCLC, 98.3%. Further, the growth with NCI-H522 lung was 28.5%; in the test on A549/ATCC NSCLC, 108%; in the test with 786-0 renal, 108%; in the test with COLO 205 colon it was 109%; with DU-145 prostate, 112%; with K-562 leukemia, 54.3%. The growth is 52.9% with MALME-3M melanoma; 95.6% with MDA-MB-231 breast; 72.1% in the test with RXF 393 renal; 67.8% in the test with SF-268 CNS; 68.3% with SF-295 CNS; 69.1% in the test on SF-539 CNS. Also, the growth with UACC-257 melanoma is 83.8%.

`COC(=O)C(Cc1ccccc1)Nc1nc(NC(Cc2ccccc2)C(=O)OC)nc(N2CCOCC2)n1` (stereo unspecified): the growth in the test with NCI-H23 lung is 107%; in the test with NCI-H226 lung it was 102%; with NCI-H322M lung, 97.4%; in the test on HOP-62 NSCLC, 97.3%; with NCI-H460 lung it was 107%; in the test with HOP-92 NSCLC, 119%. Further, the growth with NCI-H522 lung is 91%; in the test on A549/ATCC NSCLC, 108%; in the test with 786-0 renal it was 100%; with COLO 205 colon, 105%; in the test on DU-145 prostate, 112%; with K-562 leukemia, 91.6%. Besides, the growth with MALME-3M melanoma is 105%; with MDA-MB-231 breast, 103%; in the test on RXF 393 renal, 113%; in the test on SF-268 CNS, 103%; in the test on SF-295 CNS, 108%; with SF-539 CNS it was 98%. In addition, the growth in the test on UACC-257 melanoma is 103%.

Regarding `NS(=O)(=O)c1ccc(-n2cc(CN3CCCCC3)nn2)cc1`, the growth with NCI-H23 lung is 107%; with NCI-H226 lung, 98.6%; in the test with NCI-H322M lung, 107%; in the test with HOP-62 NSCLC it was 106%; in the test with NCI-H460 lung, 105%; in the test with HOP-92 NSCLC it was 96.6%. The growth in the test on NCI-H522 lung was 95.8%; in the test with A549/ATCC NSCLC, 105%; in the test with 786-0 renal, 109%; in the test with COLO 205 colon it was 119%; in the test on DU-145 prostate it was 108%; in the test on K-562 leukemia, 94.9%. In addition, the growth with MALME-3M melanoma was 105%; in the test with MDA-MB-231 breast, 105%; in the test with RXF 393 renal it was 106%; in the test on SF-268 CNS, 102%; in the test with SF-295 CNS, 102%; in the test on SF-539 CNS, 102%. Further, the growth with UACC-257 melanoma was 101%.

Consider `COc1c(N2CC3CCCNC3C2)c(F)cc2c(=O)c(C(=O)N/N=C/c3c[nH]c4ccccc34)cn(C3CC3)c12` (stereo unspecified), for which the growth in the test on NCI-H23 lung was 102%; in the test on NCI-H226 lung, 107%; in the test on NCI-H322M lung, 105%; with HOP-62 NSCLC, 109%; in the test on NCI-H460 lung, 107%; in the test with HOP-92 NSCLC it was 79.6%. The growth is 107% with NCI-H522 lung; 102% in the test with A549/ATCC NSCLC; 95.1% with 786-0 renal; 107% in the test on COLO 205 colon; 104% with DU-145 prostate; 3.26% (active) in the test with K-562 leukemia. Moreover, the growth with MALME-3M melanoma was 118%; in the test on MDA-MB-231 breast it was 95.3%; in the test with SF-268 CNS, 91.9%; in the test on SF-295 CNS, 110%; in the test with SF-539 CNS, 88.2%; in the test with UACC-257 melanoma, 121%.

As to `Cc1ccc(-c2nn(-c3ccccc3)cc2/C=C/C(=O)c2ccc(NC(=O)CCCCCCC(=O)NO)cc2)cc1`, the growth with NCI-H23 lung is 93.6%; in the test with NCI-H226 lung, 95.8%; with NCI-H322M lung it was 83.9%; in the test on HOP-62 NSCLC it was 86.4%; in the test on NCI-H460 lung it was 68.1%; with HOP-92 NSCLC, 96.4%. In addition, the growth was 40.4% with NCI-H522 lung; 76.9% in the test on A549/ATCC NSCLC; 56.8% with 786-0 renal; 96.2% in the test with COLO 205 colon; 79.1% with DU-145 prostate; 43.2% in the test on K-562 leukemia. Besides, the growth was 122% in the test with MALME-3M melanoma; 78.6% with MDA-MB-231 breast; -2.12% (active) in the test on RXF 393 renal; 81.8% with SF-268 CNS; 88% in the test on SF-295 CNS; 82.5% in the test on SF-539 CNS. Further, the growth in the test with UACC-257 melanoma was 82.3%.
